# Test results: PubChem BioAssay AID493170 (National Center for Advancing Translational Sciences (NCATS), 2011)
# Records with an inconclusive call do not appear. A number with no mark means an inactive call. Activity calls are given as the source filed them. The call rests on the fitted dose curve; in most records, active means well fitted inhibition curve with a large enough effect; inconclusive means small, poorly fitted or top-dose-only effect, or effect the other way; inactive means flat fitted curve, though single readings scatter.
# Target: Ubiquitin carboxyl-terminal hydrolase 2 (Homo sapiens) (UniProt O75604)
# Sequence (O75604 whole entry, looked up): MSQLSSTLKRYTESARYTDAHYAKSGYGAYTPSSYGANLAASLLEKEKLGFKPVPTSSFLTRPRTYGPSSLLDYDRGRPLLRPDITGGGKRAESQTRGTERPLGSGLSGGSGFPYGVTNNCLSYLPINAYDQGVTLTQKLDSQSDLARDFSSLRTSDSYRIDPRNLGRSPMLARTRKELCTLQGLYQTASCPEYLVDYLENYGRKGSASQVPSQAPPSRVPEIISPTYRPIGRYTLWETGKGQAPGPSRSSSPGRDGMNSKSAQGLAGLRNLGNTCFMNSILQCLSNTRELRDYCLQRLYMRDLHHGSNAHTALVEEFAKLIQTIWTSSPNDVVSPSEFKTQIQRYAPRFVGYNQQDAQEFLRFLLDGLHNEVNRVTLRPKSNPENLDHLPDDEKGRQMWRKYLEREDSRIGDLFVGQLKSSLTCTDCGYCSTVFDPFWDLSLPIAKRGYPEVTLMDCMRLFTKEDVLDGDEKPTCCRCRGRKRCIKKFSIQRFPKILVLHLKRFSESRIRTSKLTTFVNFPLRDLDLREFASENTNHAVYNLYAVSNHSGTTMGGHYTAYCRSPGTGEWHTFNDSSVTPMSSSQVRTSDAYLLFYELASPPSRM
# Assay: Ub-rhodamine 110 based assay for inhibitors Ubiquitin-specific Protease USP2a; further: nearly all actives have a fitted effect of over 50% in size
# Conditions: USP2a Ub-rhodamine110 cleavage, fluorescence; series mostly up to 38.3 µM; activity change, negative = inhibition: at the top concentration
# How it was run: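 Kinetic fluorescence (485/531 nm) read each minute over 7 min after adding Ub-Rhod110 (150 nM final) to USP2a (5 nM final). The enzyme had 30 min RT exposure to compounds beforehand in Tris pH 8.0 buffer with CaCl2, CHAPS and beta-ME.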
# On the % scale 0 is the no-effect control and ±100 the full control effect; potency means the concentration at half of the fitted maximal effect.
Structure (SMILES),"activity change, negative = inhibition [%]",Potency
CCn1nc(C(=O)N[C@@H](CCSC)c2nc3ccccc3[nH]2)c2ccccc2c1=O,-8.19,–
O=C(CSc1nc2ccccc2c(=O)n1CC1CCCO1)NCc1ccccc1 (centres undefined),-13.2,–
CC1CCCC(N2CCN(C(=O)c3cccc(F)c3)CC2)C1 (centres undefined),-6.05,–
FC(F)Sc1ccc(NC(=S)NC2CCCCC2)cc1,-3,–
O=C(N/N=C/c1ccc(-c2ccc(Cl)c(C(=O)O)c2)o1)c1cc2c(ccc3ccccc32)o1,–,10 µM (active)
O=C(O)C1CCN1C1CCCCC1 (centres undefined),-9.55,–
CC(=O)N1CCCc2cc(S(=O)(=O)CCC(=O)N3CCN(c4cccc(C)c4)C(C)C3)ccc21 (centres undefined),-26.2,–
Cc1ccc(N2CCN(C(=O)CCc3nc4ccccc4[nH]3)CC2)c(C)c1,-1.09,–
CSc1cccc(NC(=O)c2ccccc2N(C)S(C)(=O)=O)c1,1.08,–
CCCC(=O)Nc1ccc(N2CCN(C(=O)c3cc4ccccc4o3)CC2)cc1,-17.7,–
CC(C)C(=O)N=c1sc2cc(F)cc(F)c2n1C,-9.69,–
O=C(c1ccccc1)N1CCN(C(=O)N2CCCCC2)CC1,0.808,–
CCC(C)NC(=O)CSC1=Nc2ccccc2C2=NC(c3ccccc3)C(=O)N12 (centres undefined),-14,–
CCC(=O)c1ccc(OCC(=O)NC2CCN(Cc3ccccc3)CC2)cc1,-5.4,–
CC(=O)NS(=O)(=O)c1ccc(NC(=O)c2cc(-c3ccc(C)c(C)c3)nc3ccccc23)cc1,–,11.2 µM (active)
Cc1noc(/C=C/NCc2cccnc2)c1S(=O)(=O)N(C)CC(=O)N1CCc2ccccc21,-11.3,–
CCOc1ccccc1C(=O)N[C@H](C(=O)Nc1ccc(OC)c(S(=O)(=O)N2CCOCC2)c1)C(C)C,-7.42,–
COc1ccccc1C1NC(c2ccccc2OC)C(C)C(=O)C1C (centres undefined),5.06,–
O=C(Oc1ccccc1C(=O)Nc1ccccc1)c1ccccc1Br,-7.34,–
O=C(Cc1ccc(S(=O)(=O)N2CCOCC2)s1)NCCC(c1ccccc1)c1ccccc1,–,10 µM (active)

Structure (SMILES),"activity change, negative = inhibition [%]",Potency
O=C(COc1ccccc1)N1CCN(C(=O)Cc2ccccc2)CC1,1.44,–
COc1cc(C(=O)OCC(=O)Nc2c(F)c(F)c(F)c(F)c2F)cc(OC)c1OC,0.379,–
CCCOc1ccc(N2C(=O)CC(NCCc3ccc(S(N)(=O)=O)cc3)C2=O)cc1 (centres undefined),-20.6,–
CCOC(=O)N1CCN(C(=O)CN(c2ccc(Oc3ccccc3)cc2)S(C)(=O)=O)CC1,-6.74,–
COc1ccc(-c2noc(CSc3nnc(Cc4ccccc4)n3-c3ccc(Cl)cc3)n2)cc1,-20.3,–
COc1ccc(-n2c(O)c(/C=N/n3cnnc3)c3ccccc3c2=O)cc1,-3.98,–
COCCN1Cc2cccc(C(=O)N3CCN(c4cc(C)ccc4C)CC3)c2C1=O,-4.98,–
CCCn1c(NC(=O)c2ccc(Br)cc2)nc2ccccc21,0.793,–
CC(C)OCCCNC(=O)c1c(N)n(/N=C/c2ccccn2)c2nc3ccccc3nc12,-3.72,–
CCc1cc2cccc(C)c2nc1SCC(=O)N1CCN(C(=O)c2ccco2)CC1,-16.4,–
O=C(O)c1cccc(S(=O)(=O)NNc2ccccc2C(F)(F)F)c1,-7.76,–
CC12CN3CC(C)(CN(C1)C3c1ccc(Cl)cc1Cl)C2O (centres undefined),-1.96,–
Cc1ccc(/C=C/S(=O)(=O)N2CCC(C(=O)O)CC2)cc1,1.06,–
COc1ccc(S(=O)(=O)N2CCCCC2)cc1NC(=O)Cc1c[nH]c2ccccc12,-20.6,–
COc1cccc(-c2csc3nnc(SCC(=O)NCc4cccs4)n23)c1,-10.5,–
CCOC(=O)N1CCN(CC(=O)n2c(C)c(C)c3ccccc32)CC1,-10.6,–
C#CCOCCOCCOCCNc1nc(N2CCN(C(=O)CCCCCCCCCCNC(=O)Cn3cc(C[C@@H](C)O)nn3)CC2)nc(N2CCN(C(=O)CCCCCCCCCCNC(=O)[C@@H]([C@H](C)CC)n3cc(CCCCCN)nn3)CC2)n1,-28.3,–
CC(=O)Nc1ccc(NC(=O)C2CCCN(S(=O)(=O)c3ccc(Cl)cc3)C2)cc1 (centres undefined),-9.2,–
Cc1ccc(C(=O)NCc2ccc3c(c2)OCO3)cc1N1CCCC1=O,-7.01,–
